Among the data in PubChem BioAssay are composite z-score and z-score values, retold here.

Assay [1] relates to XIP peptide (Xip251-270) binding. Kind of assay: small-molecule binders of XIP peptide, primary screen, biochemical, small-molecule microarray, fluorescence 635/667 nm, 0.1 µg/mL protein (AID 1182). The note with it: fluorescent protein binding, 635 nm, higher = more signal, called active from +8 up or from −8 down.
For assay [2], the system named is XIP peptide (Xip251-270). Kind of assay: small-molecule binders of XIP peptide, primary screen, biochemical, small-molecule microarray, fluorescence 635/667 nm, 0.5 µg/mL protein (AID 1183). Particulars: small-molecule microarray binding, fluorescence 635 nm; higher = more signal.
Assay [3] is described as follows: Plasmodium falciparum growth inhibition, primary screen, strain 3D7, DAPI fluorescence, 100 nL (AID 1184).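 Note: parasites grown inside human red blood cells in medium with human serum.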 The note with it: P. falciparum 3D7 growth, 3 d, higher = more signal.
The target of assay [4] is Homeobox protein Hox-A13 (Mus musculus) (UniProt Q62424). Kind of assay: inhibitors of HoxA13-DNA binding, primary screen, biochemical, fluorescence polarization, labeled oligonucleotide (AID 1185). Particulars: 15 min, higher = more signal, called active from +8 up or from −8 down.
Homeobox protein Hox-A13 (Mus musculus), sequence (Q62424 whole entry, looked up): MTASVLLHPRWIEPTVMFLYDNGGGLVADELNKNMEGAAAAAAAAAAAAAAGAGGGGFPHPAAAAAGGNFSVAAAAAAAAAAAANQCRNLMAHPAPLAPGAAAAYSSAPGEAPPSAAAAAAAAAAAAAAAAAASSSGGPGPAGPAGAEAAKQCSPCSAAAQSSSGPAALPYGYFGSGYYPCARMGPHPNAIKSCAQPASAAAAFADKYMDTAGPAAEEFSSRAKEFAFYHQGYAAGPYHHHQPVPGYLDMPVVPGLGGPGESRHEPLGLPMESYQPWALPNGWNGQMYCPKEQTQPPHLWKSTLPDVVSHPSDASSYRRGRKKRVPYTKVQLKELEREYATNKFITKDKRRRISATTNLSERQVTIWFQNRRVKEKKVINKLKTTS
The nature of assay [5]: inhibitors of hydroxyurea-induced Chk1 phosphorylation, primary screen, imaging, HeLa, phospho-Chk1 antibody, percent positive cells (AID 1186). Particulars: hydroxyurea-induced phospho-Chk1 immunofluorescence imaging, higher = more signal.
A short description of assay [6]: inhibitors of hydroxyurea-induced Chk1 phosphorylation, primary screen, imaging, HeLa, phospho-Chk1 nuclear intensity (AID 1187). The note with it: hydroxyurea-induced phospho-Chk1 immunofluorescence imaging, higher = more signal.

Active and inactive are the calls of the source. Unless noted, the rule behind the calls is not given here.

As for `[N-]=[N+]=Nc1ccccc1C[C@@]1(C(N)=O)N=C(c2ccc(OCCCO)cc2)O[C@@H]1c1ccccc1`, the values for the composite z-score in assay [1] and in assay [2] were 0.353 (inactive) and -0.649, respectively. In addition, the z-score in assay [3] is -2.14; in assay [4], -4.43 (inactive); in assay [5] it was -0.332 (inactive); in assay [6], -0.449 (inactive).

With `C[C@@H](c1ccccc1)N1C(=O)[C@H]2[C@H]3[C@H](O)C=CC(=O)[C@@H]3CC[C@H]2C1=O`, the composite z-score in assay [1] was 0.146 (inactive); in assay [2] it was 0.014. The z-score was -0.173 in assay [3] and -0.308 (inactive) in assay [4].

Regarding `CC(C)=CCCC(C)=CCON=C1C[C@@H](O)[C@@H](O)[C@@H]2[C@@H]3C(=O)N(C[C@@H]4CCCO4)C(=O)[C@@H]3CC[C@@H]12`, the composite z-score in assay [1] is 0.0561 (inactive); in assay [2], 0.539. The z-score is 1.55 in assay [3] and 0.264 (inactive) in assay [4].

In the case of `Cc1ccc(S(=O)(=O)N[C@@H]2COC(=O)[C@H](C)COC(=O)CC=C[C@H]2C)cc1`, the figures for the composite z-score in assay [1] and in assay [2] were -0.396 (inactive) and -0.152, respectively. In addition, the z-score is -0.18 in assay [3] and -0.424 (inactive) in assay [4].

On to `CC(C)CON=C1C[C@@H](O)[C@@H](O)[C@@H]2[C@@H]3C(=O)N(Cc4ccccc4)C(=O)[C@@H]3CC[C@@H]12`, for which the composite z-score in assay [1] is -0.347 (inactive); in assay [2] it was -0.229. The z-score in assay [3] was -0.388; in assay [4] it was -0.596 (inactive).

Regarding `CCOC(=O)[C@H](Cc1ccccc1)NC(=O)CCC1CC(OC(=O)NCc2ccc3c(c2)OCO3)CC2(CCCC(COC(=O)NCC3CCCCC3)O2)O1` (stereo not given in full), the figures for the composite z-score in assay [1] and in assay [2] were -0.292 (inactive) and 0.646, respectively. Besides, the z-score in assay [3] was -1.96; in assay [4], -2.6 (inactive).

Take `CCCNC(=O)OC[C@H]1O[C@H](CCON=C[C@@H](OC)[C@H](C)C=CCC(=O)OC)C=C[C@@H]1Oc1ccc(OC)cc1`: the composite z-score in assay [1] is 0.228 (inactive); in assay [2], 0.162. Moreover, the z-score in assay [3] was 0.232; in assay [4] it was -5.88 (inactive).

For the compound `CCN1C(=O)[C@H]2[C@H]3[C@H](O)C=CC(=O)[C@@H]3CC[C@H]2C1=O`, the results for the composite z-score in assay [1] and in assay [2] were -0.638 (inactive) and -0.0737, respectively. For the same compound, the z-score is 1.02 in assay [3] and 0.116 (inactive) in assay [4].

For the compound `C[C@@H]1CC[C@H]2C(=O)O[C@H](COc3ccc(C(C)(C)C)cc3)CN2[C@H]1c1ccc(Br)cc1`, the composite z-score was -0.418 (inactive) in assay [1] and 0.769 in assay [2]. For the same compound, the z-score in assay [3] was -0.407; in assay [4], 1.23 (inactive).

As for `COCCNC(=O)OCC1CCCC2(CC(OC(=O)NCCc3ccc(F)cc3)CC(CCC(=O)N[C@@H](C)C(=O)OC)O2)O1` (stereo not given in full), the composite z-score was 0.417 (inactive) in assay [1] and 0.579 in assay [2]. The z-score in assay [3] was -1.82; in assay [4] it was -3.44 (inactive).

On to `CCc1cc2c(nc1CC)CCN(CCC(C)=NOC[C@@H](O)[C@H]1O[C@@H]3OC(C)(C)O[C@@H]3[C@H]1O)C2`, for which the composite z-score in assay [1] was 0.221 (inactive); in assay [2] it was 0.267. In addition, the z-score in assay [3] is 0.204; in assay [4], -5.4 (inactive).

For the compound `O=C1C2=CC[C@H]3C(=O)N(Cc4ccc5c(c4)OCO5)C(=O)[C@H]3[C@H]2[C@H](O)[C@@H]2O[C@H]12`, the composite z-score is 0.225 (inactive) in assay [1] and 0.0823 in assay [2]. Further, the z-score was 1.68 in assay [3] and -0.229 (inactive) in assay [4].

On to `CC(CCN1CCc2nc(-c3ccccc3)c(-c3ccccc3)cc2C1)=NO[C@H](C)c1cn([C@@H]2COC[C@H]2O)nn1`, for which the figures for the composite z-score in assay [1] and in assay [2] were -0.378 (inactive) and 0.175, respectively. In addition, the z-score in assay [3] is 0.429; in assay [4], -5.45 (inactive).

For `Cc1cc2c(nc1C)CCCN2CC(O)CN1CCN(C)CC1` (stereo not given), the composite z-score in assay [1] is 1.11 (inactive); in assay [2], 0.362. The z-score was 0.547 in assay [3] and -3.1 (inactive) in assay [4].

For the compound `CC(C)(C)N1C(=O)[C@H]2[C@H]3[C@H](O)[C@H](O)CC(=NOCc4ccccc4)[C@@H]3CC[C@H]2C1=O`, the composite z-score in assay [1] is 0.691 (inactive); in assay [2], 0.779. In addition, the z-score is 0.281 in assay [3] and 1.12 (inactive) in assay [4].

Consider `O=C1NC(=O)C2C1C=CC(C(O)Cc1ccccc1)N2Nc1ccccn1` (stereo not given), for which the composite z-score in assay [1] was -0.0757 (inactive); in assay [2], 0.804. Also, the z-score in assay [3] was 0.396; in assay [4], -3.75 (inactive); in assay [5], -0.349 (inactive); in assay [6] it was -0.306 (inactive).

Consider `CCCCc1nc2c(c3c1C[C@H](C)OC3)CN(CCC(C)C)CC2`, for which the composite z-score is 0.172 (inactive) in assay [1] and 0.715 in assay [2]. Besides, the values for the z-score in assay [3] and in assay [4] were -0.522 and -5.63 (inactive), respectively.

`COc1cccc([C@H]2Oc3ccc(OC)cc3C(=NO[C@H](C)c3cn([C@@H]4COC[C@H]4O)nn3)[C@@H]2O)c1`: the figures for the composite z-score in assay [1] and in assay [2] were 0.0524 (inactive) and -0.561, respectively. The z-score in assay [3] is -0.866; in assay [4], -2.61 (inactive).

In the case of `CC=CC1=C(CO)[C@H](O)[C@H]2O[C@H]2[C@H]1O`, the figures for the composite z-score in assay [1] and in assay [2] were -0.461 (inactive) and -0.229, respectively. The z-score is 0.337 in assay [3] and -0.532 (inactive) in assay [4].

With `Cc1ccc(S[C@]2(C(=O)O)CC(=O)N(Cc3ccccc3)[C@@H]2c2ccc(CO)cc2I)cc1`, the composite z-score was 0.233 (inactive) in assay [1] and 0.564 in assay [2]. Moreover, the z-score in assay [3] was -0.58; in assay [4] it was -2.92 (inactive); in assay [5], -0.123 (inactive); in assay [6] it was -0.134 (inactive).

In the case of `COc1ccc(O[C@H]2C=C[C@@H](c3ccccc3)O[C@@H]2COC(=O)N2CCCCC2)cc1`, the composite z-score in assay [1] is -0.275 (inactive); in assay [2] it was -0.216. The z-score in assay [3] was -0.43; in assay [4], -3.83 (inactive).
